4 sequences from publication PMC11006913 can be followed below.

Assay in all cases: PBM; 200 nM protein, PBS
Common to all, as to conditions: dsDNA, one strand shown

In assay [1] the target is T1, VENTX (Homo sapiens, UniProt O95231 78-163, R121Q).
T1 sequence: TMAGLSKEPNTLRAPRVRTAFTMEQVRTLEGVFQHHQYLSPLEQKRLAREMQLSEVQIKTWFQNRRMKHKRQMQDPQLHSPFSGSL

Assay [2] concerns the target HOXC9 (Homo sapiens, UniProt P31274 178-260, K195R).
Assay [3] addresses T2, VENTX (Homo sapiens, UniProt O95231 78-163).
T2 sequence: T1 sequence with Q44R

The target of assay [4] is T3, VENTX (Homo sapiens, UniProt O95231 78-163, Y115F).
T3 sequence: T1 sequence with Y38F, Q44R

Assay [5] addresses HOXB6 (Homo sapiens, UniProt P17509 132-218, K202E).
In assay [6] the target is HOXC9 (Homo sapiens, UniProt P31274 178-260).
Chain of HOXC9 (Homo sapiens, UniProt P31274 178-260) (P31274 178-260): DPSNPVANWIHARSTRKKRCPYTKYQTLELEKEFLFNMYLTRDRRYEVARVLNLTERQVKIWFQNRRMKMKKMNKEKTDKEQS
Assay [7] addresses HOXC9 (Homo sapiens, UniProt P31274 178-260, R193K).
Assay [8] has as its target HOXC9 (Homo sapiens, UniProt P31274 178-260, R222W).
Assay [9] concerns the target HOXA4 (Homo sapiens, UniProt Q00056 201-287, W262F).
Assay [10] concerns the target HOXB6 (Homo sapiens, UniProt P17509 132-218).
The target of assay [11] is T4, SIX6 (Homo sapiens, UniProt O95475 114-200, L167I).
T4 sequence: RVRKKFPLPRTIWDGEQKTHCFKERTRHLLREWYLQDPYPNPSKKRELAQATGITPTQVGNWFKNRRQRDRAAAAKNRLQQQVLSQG

Assay [12] addresses T5, SIX6 (Homo sapiens, UniProt O95475 114-200, L143V).
T5 sequence: T4 sequence with L30V, I54L

The target of assay [13] is T6, SIX6 (Homo sapiens, UniProt O95475 114-200, H141N).
T6 sequence: T4 sequence with H28N, I54L

Assay [14] deals with T7, SIX6 (Homo sapiens, UniProt O95475 114-200, T165P).
T7 sequence: T4 sequence with T52P, I54L

Assay [15] has as its target T8, SIX6 (Homo sapiens, UniProt O95475 114-200, L167M).
T8 sequence: T4 sequence with I54M

Assay [16] concerns the target T9, SIX6 (Homo sapiens, UniProt O95475 114-200, L143M).
T9 sequence: T4 sequence with L30M, I54L

Assay [17] addresses T10, SIX6 (Homo sapiens, UniProt O95475 114-200, L143I).
T10 sequence: T4 sequence with L30I, I54L

In assay [18] the target is T11, SIX6 (Homo sapiens, UniProt O95475 114-200, T165G).
T11 sequence: T4 sequence with T52G, I54L

Assay [19] addresses T12, SIX6 (Homo sapiens, UniProt O95475 114-200, T139Q).
T12 sequence: T4 sequence with T26Q, I54L

Assay [20] deals with T13, SIX6 (Homo sapiens, UniProt O95475 114-200, T165A).
T13 sequence: T4 sequence with T52A, I54L

Assay [21] has as its target T14, SIX6 (Homo sapiens, UniProt O95475 114-200, L167V).
T14 sequence: T4 sequence with I54V

The target of assay [22] is T15, SIX6 (Homo sapiens, UniProt O95475 114-200).
T15 sequence: T4 sequence with I54L

Assay [23] has as its target VAX1 (Homo sapiens, UniProt Q5SQQ9 86-172).
The target in assay [24] is T16, SIX6 (Homo sapiens, UniProt O95475 114-200, T165I).
T16 sequence: T4 sequence with T52I, I54L

The target in assay [25] is VAX1 (Homo sapiens, UniProt Q5SQQ9 86-172, T142I).
Chain of VAX1 (Homo sapiens, UniProt Q5SQQ9 86-172, T142I) (Q5SQQ9 86-172 T142I): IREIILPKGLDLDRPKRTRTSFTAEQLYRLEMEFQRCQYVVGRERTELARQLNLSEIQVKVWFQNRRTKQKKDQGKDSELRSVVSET
Assay [26] has as its target VAX1 (Homo sapiens, UniProt Q5SQQ9 86-172, K157R).
Assay [27] has as its target HOXA2 (Homo sapiens, UniProt O43364 129-215, R185T).
The target in assay [28] is HOXA2 (Homo sapiens, UniProt O43364 129-215, R185K).
Chain of HOXA2 (Homo sapiens, UniProt O43364 129-215, R185K) (O43364 129-215 R185K): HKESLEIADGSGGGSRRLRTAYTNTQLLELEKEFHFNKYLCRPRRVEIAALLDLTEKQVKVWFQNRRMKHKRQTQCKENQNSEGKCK
For assay [29], the target named is HOXA2 (Homo sapiens, UniProt O43364 129-215, Y150S).
Chain of HOXA2 (Homo sapiens, UniProt O43364 129-215, Y150S) (O43364 129-215 Y150S): as the sequence (O43364 129-215 R185K) above, with Y22S, K57R counted along it
The target in assay [30] is HOXA2 (Homo sapiens, UniProt O43364 129-215).
Chain of HOXA2 (Homo sapiens, UniProt O43364 129-215) (O43364 129-215): as the sequence (O43364 129-215 R185K) above, with K57R counted along it

Substitutions are numbered along the chain they refer to.

Chain of VAX1 (Homo sapiens, UniProt Q5SQQ9 86-172) (Q5SQQ9 86-172): as the sequence (Q5SQQ9 86-172 T142I) above, with I57T counted along it
Chain of HOXC9 (Homo sapiens, UniProt P31274 178-260, R222W) (P31274 178-260 R222W): as the sequence (P31274 178-260) above, with R45W counted along it
Chain of HOXB6 (Homo sapiens, UniProt P17509 132-218) (P17509 132-218): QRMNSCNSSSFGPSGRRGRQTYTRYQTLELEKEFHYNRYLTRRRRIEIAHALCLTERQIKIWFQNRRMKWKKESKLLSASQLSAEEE
Chain of VAX1 (Homo sapiens, UniProt Q5SQQ9 86-172, K157R) (Q5SQQ9 86-172 K157R): as the sequence (Q5SQQ9 86-172 T142I) above, with I57T, K72R counted along it
Chain of HOXC9 (Homo sapiens, UniProt P31274 178-260, K195R) (P31274 178-260 K195R): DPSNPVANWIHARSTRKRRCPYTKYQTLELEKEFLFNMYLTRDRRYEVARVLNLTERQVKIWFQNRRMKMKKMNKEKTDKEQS
Chain of HOXC9 (Homo sapiens, UniProt P31274 178-260, R193K) (P31274 178-260 R193K): as the sequence (P31274 178-260) above, with R16K counted along it
Chain of HOXB6 (Homo sapiens, UniProt P17509 132-218, K202E) (P17509 132-218 K202E): as the sequence (P17509 132-218) above, with K71E counted along it
Chain of HOXA4 (Q00056 201-287 W262F): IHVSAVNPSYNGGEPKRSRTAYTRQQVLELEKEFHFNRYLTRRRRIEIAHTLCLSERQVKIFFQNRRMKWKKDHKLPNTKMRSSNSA
Chain of HOXA2 (Homo sapiens, UniProt O43364 129-215, R185T) (O43364 129-215 R185T): as the sequence (O43364 129-215 R185K) above, with K57T counted along it

Consider AGTTAATG, for which the binding signal in assay [1] is 11.5 upbm affinity estimate (log intensity, higher = more binding, comparable within an allelic series); in [2] it was 12.5 upbm affinity estimate (log intensity, higher = more binding, comparable within an allelic series); in [3], 12.4 upbm affinity estimate (log intensity, higher = more binding, comparable within an allelic series); in assay [4], 11.4 upbm affinity estimate (log intensity, higher = more binding, comparable within an allelic series); in assay [5], 9.94 upbm affinity estimate (log intensity, higher = more binding, comparable within an allelic series); in [6] it was 12.5 upbm affinity estimate (log intensity, higher = more binding, comparable within an allelic series). Besides, the binding signal was 12.5 upbm affinity estimate (log intensity, higher = more binding, comparable within an allelic series) in [7]; 10.8 upbm affinity estimate (log intensity, higher = more binding, comparable within an allelic series) in assay [8]; 11.4 upbm affinity estimate (log intensity, higher = more binding, comparable within an allelic series) in assay [9]; 11.7 upbm affinity estimate (log intensity, higher = more binding, comparable within an allelic series) in assay [10].
With CAAGGCCC, the binding signal in assay [1] was 7.94 upbm affinity estimate (log intensity, higher = more binding, comparable within an allelic series); in [11] it was 8.9 upbm affinity estimate (log intensity, higher = more binding, comparable within an allelic series); in assay [3], 7.78 upbm affinity estimate (log intensity, higher = more binding, comparable within an allelic series); in [12], 8.85 upbm affinity estimate (log intensity, higher = more binding, comparable within an allelic series); in [13] it was 8.89 upbm affinity estimate (log intensity, higher = more binding, comparable within an allelic series); in [14], 8.97 upbm affinity estimate (log intensity, higher = more binding, comparable within an allelic series). In addition, the binding signal in assay [4] was 7.82 upbm affinity estimate (log intensity, higher = more binding, comparable within an allelic series); in assay [15] it was 8.85 upbm affinity estimate (log intensity, higher = more binding, comparable within an allelic series); in assay [16], 8.93 upbm affinity estimate (log intensity, higher = more binding, comparable within an allelic series); in assay [17] it was 8.82 upbm affinity estimate (log intensity, higher = more binding, comparable within an allelic series); in assay [18], 8.95 upbm affinity estimate (log intensity, higher = more binding, comparable within an allelic series); in [19], 8.93 upbm affinity estimate (log intensity, higher = more binding, comparable within an allelic series). The binding signal in assay [20] is 8.92 upbm affinity estimate (log intensity, higher = more binding, comparable within an allelic series); in [21], 8.98 upbm affinity estimate (log intensity, higher = more binding, comparable within an allelic series); in [22] it was 8.89 upbm affinity estimate (log intensity, higher = more binding, comparable within an allelic series); in assay [23] it was 7.02 upbm affinity estimate (log intensity, higher = more binding, comparable within an allelic series); in assay [24], 8.88 upbm affinity estimate (log intensity, higher = more binding, comparable within an allelic series); in assay [25], 7.07 upbm affinity estimate (log intensity, higher = more binding, comparable within an allelic series). Further, the binding signal in assay [26] was 6.96 upbm affinity estimate (log intensity, higher = more binding, comparable within an allelic series).
ATGATATG: the binding signal in assay [1] is 9.57 upbm affinity estimate (log intensity, higher = more binding, comparable within an allelic series); in [11] it was 11.3 upbm affinity estimate (log intensity, higher = more binding, comparable within an allelic series); in assay [3], 9.91 upbm affinity estimate (log intensity, higher = more binding, comparable within an allelic series); in [12], 10.4 upbm affinity estimate (log intensity, higher = more binding, comparable within an allelic series); in [13], 11.3 upbm affinity estimate (log intensity, higher = more binding, comparable within an allelic series); in [14], 9.99 upbm affinity estimate (log intensity, higher = more binding, comparable within an allelic series). In addition, the binding signal in assay [15] is 10.7 upbm affinity estimate (log intensity, higher = more binding, comparable within an allelic series); in assay [16], 11.1 upbm affinity estimate (log intensity, higher = more binding, comparable within an allelic series); in assay [17], 10.5 upbm affinity estimate (log intensity, higher = more binding, comparable within an allelic series); in assay [18], 11.4 upbm affinity estimate (log intensity, higher = more binding, comparable within an allelic series); in [19] it was 11.3 upbm affinity estimate (log intensity, higher = more binding, comparable within an allelic series); in assay [20], 11.2 upbm affinity estimate (log intensity, higher = more binding, comparable within an allelic series). Besides, the binding signal in assay [21] was 11.1 upbm affinity estimate (log intensity, higher = more binding, comparable within an allelic series); in [22], 11.1 upbm affinity estimate (log intensity, higher = more binding, comparable within an allelic series); in assay [24] it was 11.1 upbm affinity estimate (log intensity, higher = more binding, comparable within an allelic series).
On to CCCCTCGG, for which the binding signal in [1] is 8.03 upbm affinity estimate (log intensity, higher = more binding, comparable within an allelic series); in assay [2], 9.54 upbm affinity estimate (log intensity, higher = more binding, comparable within an allelic series); in [3], 7.93 upbm affinity estimate (log intensity, higher = more binding, comparable within an allelic series); in assay [4] it was 8.04 upbm affinity estimate (log intensity, higher = more binding, comparable within an allelic series); in assay [5], 8.78 upbm affinity estimate (log intensity, higher = more binding, comparable within an allelic series); in [27], 7.19 upbm affinity estimate (log intensity, higher = more binding, comparable within an allelic series). Further, the binding signal in [6] is 9.64 upbm affinity estimate (log intensity, higher = more binding, comparable within an allelic series); in [7], 9.54 upbm affinity estimate (log intensity, higher = more binding, comparable within an allelic series); in assay [28], 10.3 upbm affinity estimate (log intensity, higher = more binding, comparable within an allelic series); in assay [23] it was 7.12 upbm affinity estimate (log intensity, higher = more binding, comparable within an allelic series); in assay [8], 9.5 upbm affinity estimate (log intensity, higher = more binding, comparable within an allelic series); in assay [25] it was 7.07 upbm affinity estimate (log intensity, higher = more binding, comparable within an allelic series). The binding signal in assay [29] is 10.4 upbm affinity estimate (log intensity, higher = more binding, comparable within an allelic series); in assay [30], 7.11 upbm affinity estimate (log intensity, higher = more binding, comparable within an allelic series); in assay [26], 7.1 upbm affinity estimate (log intensity, higher = more binding, comparable within an allelic series); in [10] it was 8.89 upbm affinity estimate (log intensity, higher = more binding, comparable within an allelic series).
